From PubChem BioAssay
HepG2 viability = HepG2 cytotoxicity, counter-screen for TGF-b inhibitors; Potency, µM (doses to about 46.1 µM), most hits filed as cytotoxic; HepG2 CAGA-GFP viability, ATP luminescence, 18 h; 0.76% of 410,000 active; AID 588856
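CellTiter-Glo luminescence gave cytotoxicity after 18 hours at 37 degrees C. The cells were HepG2 CAGA-GFP in 1% FBS DMEM, stimulated with 500 pg/mL TGF-beta after compound addition. %Activity was normalised to no-cell wells (complete cell-killing) and DMSO (no toxicity), and curves were fitted and classified.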
TDP1 inh = TDP1 (human) enzyme inhibition. recombinant TDP1, AlphaScreen DNA substrate cleavage. Potency, µM (highest dose often 130 µM), usual class: inhibitors. 0.28% of 350,000 active; also: nearly all actives have a fitted effect of over 40% in size
Target sequence (Q9NUW8 whole entry, looked up): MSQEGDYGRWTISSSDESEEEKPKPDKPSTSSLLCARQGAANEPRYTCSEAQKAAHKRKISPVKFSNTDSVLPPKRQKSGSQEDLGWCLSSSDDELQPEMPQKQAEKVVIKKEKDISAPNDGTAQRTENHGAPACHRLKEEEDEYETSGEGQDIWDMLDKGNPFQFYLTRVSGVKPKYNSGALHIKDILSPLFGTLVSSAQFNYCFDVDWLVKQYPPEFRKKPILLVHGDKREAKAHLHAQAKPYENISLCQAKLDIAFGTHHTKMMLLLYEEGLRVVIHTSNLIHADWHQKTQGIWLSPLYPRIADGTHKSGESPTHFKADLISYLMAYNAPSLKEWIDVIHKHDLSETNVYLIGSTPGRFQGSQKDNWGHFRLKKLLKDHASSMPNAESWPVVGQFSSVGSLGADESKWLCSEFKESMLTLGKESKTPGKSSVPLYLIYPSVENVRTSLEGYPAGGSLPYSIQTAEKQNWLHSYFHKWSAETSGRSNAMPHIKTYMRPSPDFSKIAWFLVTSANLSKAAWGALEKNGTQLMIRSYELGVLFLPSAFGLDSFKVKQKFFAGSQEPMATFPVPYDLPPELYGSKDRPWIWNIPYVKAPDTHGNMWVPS
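E. coli-derived human Tdp1, 1 nM final. Cpd preinc 15 min RT; substrate 15 nM final, 5 min RT; AS bead mix 10 ug/ml final, 10 min RT. Signal loss = tyrosine-FITC cleavage. No-enzyme wells = max signal.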
DT40 TDP1 CPT = DT40-hTDP1 cell growth loss with CPT; chicken DT40 Tdp1-/-;hTDP1 cells + 20 nM CPT, ATP luminescence, 48 h; Potency, µM (series often up to 46.2 µM), hits mostly inhibitors; 12% of 420,000 active; AID 686979; also: nearly all actives have a fitted effect of over 55% in size
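Cell growth measured by CellTiter-Glo luminescence after a minimum 48 h, 37 C compound exposure with 20 nM CPT in Tdp1-knockout DT40 cells stably expressing hTDP1, seeded 400/well; qHTS titration format.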
IL-1B inflam inh = blocks inflammasome-driven IL-1 beta release | THP-1 LPS/ATP IL-1B secretion, AlphaLISA, 16 h; active compounds read low | 4.7% of 360,000 active | AID 743279 | activity change, % at 57.5 µM; in the data active = activity change below about -50%; inconclusive = mostly about -30% to -49%
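Secreted IL-1B measured by AlphaLISA bead assay after 16 h compound exposure of THP-1 cells; compounds (final up to 57.5 uM) added 1 h before LPS (250 ng/mL) and ATP (1.25 mM) stimulation; lower signal means less secretion.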
TGFb inhibitor = inhibitors of TGF-b signaling | HepG2 CAGA-GFP TGF-b/SMAD3 reporter, GFP fluorescence, 18 h; TGF-beta stimulated, 500 pg/mL final | Potency, µM (top dose mostly 46.1 µM), most hits filed as inhibitors | 1.2% of 410,000 active; also: nearly all actives have a fitted effect of over 65% in size
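Inhibition of TGF-beta-driven CAGA-GFP reporter expression in HEPG2 cells is measured by cellular GFP fluorescence after 18 h stimulation with 500 pg/mL recombinant TGF-beta in 1% FBS medium at 37 degrees C.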
TDP1 cell noCPT = qHTS for Inhibitors of human tyrosyl-DNA phosphodiesterase 1 (TDP1): qHTS in cells in absence of CPT. Potency, µM (top dose mostly 46.2 µM), hits mostly inhibitors. 15% of 420,000 active. AID 686978, 2013. DT40 Tdp1-/- hTDP1 cells, no CPT, ATP luminescence, 48 h; also: nearly all actives have a fitted effect of over 55% in size
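Chicken DT40 Tdp1-/- cells complemented with human TDP1, screened without camptothecin (DMSO vehicle only), 400 cells/well. Compounds pin-transferred, cells incubated at 37 °C for at least 48 hr. Growth read as ATP-dependent luminescence (CellTiter-Glo, 30 min at RT).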
Of the large screens only hits and unclear results are named; the others gave an inactive call. Compounds with a hit are over-represented: about 19% of the library has one in this group of screens. Unless noted, calls follow the shape of the dose curve; as a rule, active = well fitted curve in the direction sought with a large enough effect; inconclusive = small, poorly fitted or top-dose-only effect, or another doubt; inactive = no such curve, though single readings can be large; an effect the other way counts as inactive or inconclusive.

Cc1ccc(C(=O)N2CCCC(Nc3ccc(C(C)C)cc3)C2)cn1 (stereo unspecified)	DT40 TDP1 CPT inconclusive
CCOC(=O)CC1=C(C(=O)OCC)C(c2cccnc2)C(C#N)=C(N)O1 (stereo unspecified)	none
COc1cccc(-c2cc(C(=O)NCC3CCCO3)c3cc(C)cc(C)c3n2)c1 (stereo unspecified)	DT40 TDP1 CPT 23µM, TDP1 cell noCPT 26µM
COc1ccc(C(CC(=O)N2CCCC2)c2c(OC)cc(OC)c3ccc(=O)oc23)cc1 (stereo unspecified)	DT40 TDP1 CPT inconclusive, TDP1 cell noCPT inconclusive
Nc1ccc(C(=O)N/N=C/c2cn(Cc3ccccc3)c3ccccc23)cc1	TGFb inhibitor 2.82µM
N#Cc1ccc(-c2ccc(OCC(O)Cn3nnc4ccccc43)cc2)cc1 (stereo unspecified)	DT40 TDP1 CPT inconclusive, IL-1B inflam inh -59, TDP1 cell noCPT inconclusive
COc1ccccc1NS(=O)(=O)c1cc(NC(=O)Nc2ccc(Cl)cc2Cl)ccc1N1CCCCC1	DT40 TDP1 CPT inconclusive, TGFb inhibitor inconclusive, TDP1 cell noCPT inconclusive
CC1CN(C(=O)CCC(=O)NCc2cccs2)c2ccccc2O1 (stereo unspecified)	none (no result: IL-1B inflam inh)
COc1cc(-c2nc3ccccn3c2Nc2ccccc2C)ccc1O	DT40 TDP1 CPT inconclusive, TDP1 cell noCPT inconclusive (no result: IL-1B inflam inh)
CCCCn1nnnc1C(c1cc2ccccc2o1)N(C)Cc1ccccc1 (stereo unspecified)	DT40 TDP1 CPT inconclusive, TDP1 cell noCPT 23µM (no result: HepG2 viability, TDP1 inh, TGFb inhibitor)
S=C(Nc1ccc2nsnc2c1)NC1CCCCC1	DT40 TDP1 CPT inconclusive, TDP1 cell noCPT inconclusive
O=C(O)Cc1ccc(NC(=O)c2ccc(Cl)c(Cl)c2)cc1	none
O=C(Cn1ccn(-c2ccc(F)c(F)c2)c(=O)c1=O)NCc1ccccc1	none (no result: IL-1B inflam inh)
CCOc1ccccc1CNc1ccc(O)cc1	DT40 TDP1 CPT 16.4µM, TGFb inhibitor 15.8µM, TDP1 cell noCPT inconclusive
CC(C)(C)c1ccc(C(=O)CS(=O)(=O)c2ccccc2)cc1	DT40 TDP1 CPT inconclusive, TDP1 cell noCPT 16.4µM
O=[N+]([O-])c1cc(-c2csc(NCCc3nc4cc(Cl)c(Cl)cc4n3CCCO)n2)ccc1Cl	DT40 TDP1 CPT 16µM, IL-1B inflam inh inconclusive, TGFb inhibitor inconclusive, TDP1 cell noCPT inconclusive (no result: TDP1 inh)
COc1ccc(-c2nc3ccccc3s2)cc1NC(=O)c1ccc(C#N)cc1F	none (no result: DT40 TDP1 CPT, IL-1B inflam inh, TDP1 cell noCPT)
COc1ccc(-n2c(Cc3cccn3C)nnc2SCC(=O)Nc2cccc(F)c2)cc1	DT40 TDP1 CPT 23.1µM, IL-1B inflam inh inconclusive, TDP1 cell noCPT 25.9µM
COc1cc(OC)cc(C(=O)NCc2cccnc2)c1	none
COc1ccc(NC(=O)N(Cc2cc3ccc(OC)cc3[nH]c2=O)CC2CCCO2)cc1 (stereo unspecified)	DT40 TDP1 CPT 18µM, TDP1 cell noCPT 13µM
O=C1CCCC2=C1C1(CCS(=O)(=O)C1)N=C(Nc1nc3ccccc3o1)N2 (stereo unspecified)	none (no result: HepG2 viability, DT40 TDP1 CPT, IL-1B inflam inh, TGFb inhibitor, TDP1 cell noCPT)
Cc1ccc(S/C=C\C(=O)c2ccccc2)cc1	DT40 TDP1 CPT 20.6µM, IL-1B inflam inh -103.3, TGFb inhibitor inconclusive, TDP1 cell noCPT 20.6µM
CCCCNc1c(-c2cccc(-c3cc(C(C)=O)cs3)c2)nc2cc(C)ccn12	DT40 TDP1 CPT inconclusive, IL-1B inflam inh -79.5, TGFb inhibitor inconclusive, TDP1 cell noCPT inconclusive
Cc1c(C(=O)OC/C(O)=C(\C#N)c2nc3ccccc3[nH]2)oc2ccc(Br)cc12	TDP1 cell noCPT inconclusive (no result: TDP1 inh)
O=C(c1cnn2c(C(F)F)cc(-c3ccccc3)nc12)N1CCc2ccccc21	DT40 TDP1 CPT 18µM, TDP1 cell noCPT inconclusive
COc1ccc(Cl)cc1NC(=O)CSC1=Nc2ccccc2C2=NC(CCC(=O)NCc3ccco3)C(=O)N12 (stereo unspecified)	DT40 TDP1 CPT inconclusive, TDP1 cell noCPT inconclusive (no result: IL-1B inflam inh)
COc1ccc(S(=O)(=O)N(CC(=O)NC(C)c2ccccc2)c2ccc(C)cc2)cc1OC (stereo unspecified)	HepG2 viability 22µM, DT40 TDP1 CPT inconclusive, TGFb inhibitor inconclusive, TDP1 cell noCPT 5.8µM (no result: IL-1B inflam inh)
Cc1ccc(N2C(=O)CSC23C(=O)Nc2ccccc23)cc1 (stereo unspecified)	none
COc1cc(C(=O)NC(c2ccccc2Cl)c2cc(Cl)c3cccnc3c2O)cc(OC)c1OC (stereo unspecified)	DT40 TDP1 CPT 13µM, TGFb inhibitor inconclusive, TDP1 cell noCPT 21µM (no result: IL-1B inflam inh)
NC(=O)c1nc(-c2ccccc2)c(-c2ccccc2)[nH]c1=O	DT40 TDP1 CPT 0.581µM, TDP1 cell noCPT 2.31µM (no result: TDP1 inh)
O=C(NNC(=O)c1ccc(Cl)c(Cl)c1)c1ccncc1	HepG2 viability 4.5µM (no result: TDP1 inh)
COc1ccc(S(=O)(=O)N(CCc2ccccc2)CC(=O)NCc2ccccc2)cc1OC	DT40 TDP1 CPT 16µM, TDP1 cell noCPT inconclusive (no result: IL-1B inflam inh)
O=C(NNC(=S)NC(=O)c1ccco1)c1ccc(F)cc1	DT40 TDP1 CPT inconclusive, TDP1 cell noCPT inconclusive (no result: TDP1 inh)
Cn1c(=O)n(Cc2ccc(F)cc2)c(=O)c2c1nc1n2CCCN1C1CCCCC1	DT40 TDP1 CPT 23.1µM, TDP1 cell noCPT 20.6µM
CCCCOc1cccc(C2c3c(oc4ccccc4c3=O)C(=O)N2c2ccccn2)c1 (stereo unspecified)	none (no result: IL-1B inflam inh)
CCCC1=NN(C(=O)Cc2ccc(OC)c(OC)c2)C(O)(C(F)(F)F)C1 (stereo unspecified)	none
O=C(C(c1ccccc1)N1CCOCC1)N1CCOCC1 (stereo unspecified)	TDP1 cell noCPT inconclusive
Cc1cc(C)n(-c2ncnc3ccccc23)n1	none
Nc1sc(-c2ccccc2)cc1C(=O)NCCc1ccc(Cl)cc1	DT40 TDP1 CPT 23µM, TDP1 cell noCPT 16µM (no result: HepG2 viability, TDP1 inh, TGFb inhibitor)
COc1ccccc1NS(=O)(=O)c1cccc(NC(=O)Cc2cccs2)c1	DT40 TDP1 CPT inconclusive, TDP1 cell noCPT 26µM
CCCCC[C@@H](C)N1C[C@H](COCc2ccccc2)Oc2cc(N3CCC[C@H]3CO)ccc2S1(=O)=O	DT40 TDP1 CPT 9.2µM, TDP1 cell noCPT 16µM (no result: HepG2 viability, TDP1 inh, TGFb inhibitor)
CCOc1ccccc1NC(=O)C(OC(=O)c1ccc(N(C)C)cc1)c1ccccc1 (stereo unspecified)	DT40 TDP1 CPT 0.58µM, TDP1 cell noCPT inconclusive
CC(CCc1ccccc1)NC(=O)CCC1CCCC1 (stereo unspecified)	none (no result: TDP1 inh)
CNC(=S)N/N=C/c1c(C)nn(-c2ccccc2)c1Cl	none
COC(=O)c1cc(C(=O)OCC(=O)c2ccc3c(c2)NC(=O)CO3)cc([N+](=O)[O-])c1	none
COc1ccccc1N(C(C)=O)C1=C(Cl)C(=O)c2ccccc2C1=O	HepG2 viability 11.2µM, DT40 TDP1 CPT 0.517µM, IL-1B inflam inh inconclusive, TDP1 cell noCPT 0.731µM (no result: TDP1 inh)
COc1ccccc1CNCCSc1nnnn1C	none (no result: IL-1B inflam inh)
Cc1ccc2c(=O)cc(C(=O)NC3CCS(=O)(=O)C3)oc2c1C (stereo unspecified)	none
